# Sampled rows, rich in hits. Any-hit rate of the full collection: about 2.4%.
# MEKK2wt PB1 HTS: modulators of MEK5 binding to wildtype MEKK2, primary screen, biochemical, multiplex bead flow cytometry, Alexa488-MEK5 | binding response (% of control), % at 10 µM | hit rate 1.1% among 290,000 | Alexa488-MEK5 binding to MEKK2 WT; actives lie on both sides | Mitogen-activated protein kinase kinase kinase 2 (Homo sapiens), Q9Y2U5; in the data active means binding response below about 67% or above about 130%
# MEKK3 PB1 HTS: modulators of MEKK3-MEK5 PB1 binding, primary screen, biochemical, wildtype MEKK3, multiplex bead flow cytometry, Alexa488-MEK5 | Mitogen-activated protein kinase kinase kinase 3 (Homo sapiens), Q99759 | bead-based flow cytometry, Alexa488-MEK5 binding to MEKK3; actives lie on both sides; 0 = blocked by unlabeled MEK5, 100 = vehicle | binding response (% of control), % at 10 µM | hit rate 1.4% among 290,000 | AID 1529, 2009;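 active means binding response more than 3 SD above or below the average of its plate-row segment, actives on both sides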;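 further: Alexa488 bead fluorescence after subtracting the streptavidin-only scavenger bead signal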
# Target sequence (Q99759 whole entry, looked up): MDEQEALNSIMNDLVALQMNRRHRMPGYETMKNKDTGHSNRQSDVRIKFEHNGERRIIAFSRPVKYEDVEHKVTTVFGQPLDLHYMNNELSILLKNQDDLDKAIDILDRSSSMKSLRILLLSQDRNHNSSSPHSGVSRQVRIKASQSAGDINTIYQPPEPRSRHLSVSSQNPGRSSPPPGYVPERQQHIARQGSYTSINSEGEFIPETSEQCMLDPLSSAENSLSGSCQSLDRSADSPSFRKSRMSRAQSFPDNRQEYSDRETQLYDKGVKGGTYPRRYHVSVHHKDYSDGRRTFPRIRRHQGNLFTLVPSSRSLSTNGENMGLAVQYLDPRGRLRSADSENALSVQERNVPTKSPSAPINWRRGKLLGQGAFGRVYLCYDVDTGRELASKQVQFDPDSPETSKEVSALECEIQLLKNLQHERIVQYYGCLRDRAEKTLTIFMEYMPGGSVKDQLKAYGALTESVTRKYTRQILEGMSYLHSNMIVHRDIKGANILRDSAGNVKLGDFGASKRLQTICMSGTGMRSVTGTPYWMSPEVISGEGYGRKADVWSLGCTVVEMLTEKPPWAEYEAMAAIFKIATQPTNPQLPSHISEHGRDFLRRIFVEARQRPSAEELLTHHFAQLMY
# Arbovirus inh: antivirals against arbovirus infection, primary screen, cell-based, full library, 10K replicate subset; arbovirus infection cell-based antiviral screen; inhibition, % at 10 µM; hit rate 0.37% among 200,000; in the data active means inhibition above about 30%
# Pf gamet viab: late stage P. falciparum gametocyte viability inhibitors, primary screen, ATP luminescence, HTS; P. falciparum stage V gametocytes, 24 h; inhibition, % at 10.9 µM; hit rate 0.065% among 150,000; AID 743093, 2013;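 active means inhibition above the mean plus 3 SD of compounds within the control limits, set per campaign, cut at about 38% in these data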;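 further: 0% = DMSO wells and 100% = medium only without gametocytes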
# MEKK2mut PB1 HTS: MEK5 binding signal on mutant MEKK2 PB1, primary screen, biochemical, multiplex bead flow cytometry, Alexa488-MEK5; Alexa488-MEK5 binding to MEKK2 mutant; percent response, % at 10 µM; hit rate 0.35% among 290,000; in the data active means percent response above about 24%, passing the limit was not always enough
# MEKK2wt confirm: modulators of MEK5 binding to wildtype MEKK2, confirmation, biochemical, single concentration, multiplex bead flow cytometry. shares compounds with MEKK3 PB1 HTS. Alexa488-MEK5 binding to MEKK2 WT; actives lie on both sides. binding response (% of control), % at 10 µM. hit rate 2.4% among 5,900. AID 1892, 2009; in the data active means binding response below about 16% or above about 210%; inactive means in between
# MEKK2mut confirm: mutant MEKK2 PB1-MEK5 binding signal retest – biochemical, single concentration, multiplex bead flow cytometry, confirmation; hit rate 2% among 5,900; percent response, % at 10 µM; Alexa488-MEK5 binding to MEKK2 mutant; shares compounds with MEKK3 PB1 HTS; AID 1893, 2009; in the data active means percent response mostly above about 71%, no sharp cut-off; inactive means mostly below about 38%;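 further: higher means compound restores mutant binding toward wildtype level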
# MEKK3-MEK5 inh: MEKK3 wild-type PB1 binding to MEK5, inhibitors, confirmation, biochemical, bead multiplex flow cytometry, single concentration, wildtype. shares compounds with MEKK3 PB1 HTS. binding response (% of control), % at 10 µM. Alexa488-MEK5 binding to MEKK3; active compounds read low. hit rate 1.8% among 5,900. AID 1894, 2009;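 active means binding response below 72% of control, or above a set upper limit, though filed actives all read lower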;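 further: 100% = DMSO only wells and 0% = binding blocked by excess unlabeled MEK5; lower values mean stronger disruption of MEK5 binding to MEKK3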
# * hit, by the source's call; . = no result shown; [ ] = another dose, or the depositor's remark.
SMILES,MEKK2wt PB1 HTS,MEKK3 PB1 HTS,Arbovirus inh,Pf gamet viab,MEKK2mut PB1 HTS,MEKK2wt confirm,MEKK2mut confirm,MEKK3-MEK5 inh
Cc1ccc(/C=N/NC(=O)CCCOc2ccc(Cl)cc2Cl)cc1,101.0,137.0*,-17.6,.,-1.0,98.0,-6.0,98.0
COc1ccccc1-n1c(-c2ccccc2)c[nH]c1=S,65.0,49.0*[inhibitor],-2.0,19.3,-21.0,87.0,-5.0,88.0
CN(c1ccc(F)cc1)S(=O)(=O)c1ccc(Cl)c(C(=O)Nc2ccc3c(c2)CCC3)c1,111.0,134.0*,14.1,-6.9,1.0,104.0,-5.0,101.0
CN(C)CC(CCC(CN(C)C)C(O)(c1ccccc1)c1ccccc1)C(O)(c1ccccc1)c1ccccc1 (centres undefined),149.0*,108.0,.,.,21.0,161.0,45.0,117.0
COc1cc(-c2nnn(CC(=O)NC3CCS(=O)(=O)C3)n2)ccc1OCc1ccccc1 (centres undefined),0.0*[inhibitor],0.0*[inhibitor],-1.3,-2.0,-24.0,105.0,1.0,106.0
Cc1ccc(CCC(=O)Nc2ccc(N(C)C)cc2)o1,108.0,110.0,.,-6.4,5.0,.,.,.
CN1CCN(c2ccc(NC(=O)c3cccc(OCc4ccccc4)c3)cc2)CC1,.,.,-24.6,-16.1,.,.,.,.
O=C(Nc1nc2ccsc2c(=O)s1)C1CCC1,116.0,129.0*,.,-11.6,32.0,99.0,0.0,102.0
Cc1ccccc1NC(=O)CN1C(=O)S/C(=C\c2cccn2-c2cccc(C(=O)O)c2)C1=O,119.0,122.0*,4.6,-1.5,9.0,105.0,4.0,107.0
CCOC(=O)CC1C(=O)NCCN1C(=O)c1ccc(Cl)c(Cl)c1 (centres undefined),105.0,104.0,.,.,2.0,.,.,.
Cc1cc(CN(C)C(=O)CC2C(=O)NCCN2Cc2c(F)cccc2Cl)on1 (centres undefined),101.0,99.0,.,8.8,0.0,.,.,.
COc1ccc(CNCc2cn(-c3cccc(F)c3)nc2-c2ccc(C)o2)cc1,168.0*,101.0,-28.9,-0.8,26.0,172.0,31.0,109.0
O=c1[nH]ncc(N/N=C\c2ccncc2)c1Cl,118.0,136.0*,0.1,.,5.0,87.0,-11.0,88.0
O=C(c1ccc(F)cc1)N1CCN2C(=O)c3ccccc3C12c1ccccc1 (centres undefined),66.0,60.0*[inhibitor],.,-1.6,-38.0,103.0,-2.0,101.0
Cc1ccc(S(=O)(=O)N(CC(=O)N/N=C/c2ccco2)c2cc(Cl)cc(Cl)c2)cc1,104.0,128.0*,1.3,.,0.0,96.0,-8.0,105.0
Cc1ccc(NS(=O)(=O)c2cc(-c3n[nH]c(=O)c4ccccc34)ccc2C)cc1,93.0,104.0,-18.3,10.0,-1.0,.,.,.
CCOC(=O)C1CCN(C(=O)CCS(=O)(=O)c2ccc3c(c2)CCN3C(C)=O)CC1,116.0,126.0*,2.8,.,5.0,102.0,2.0,101.0
CCOC(=O)c1c(-c2ccc(C)cc2)csc1/N=C/N(C)C,91.0,95.0,9.5,-15.6,-3.0,.,.,.
CC(=O)Nc1ccc2nc(-c3ccc(Br)o3)[nH]c2c1,63.0*[inhibitor],66.0*[inhibitor],-7.3,-8.5,-3.0,104.0,9.0,104.0
COc1ccc(OC)c(CNn2c(-c3cccc(C)c3)nc3ccccc3c2=O)c1,0.0*[inhibitor],1.0*[inhibitor],-5.6,.,-21.0,106.0,3.0,106.0
Cc1cccn2c(=O)c3cc(C#N)c(=NC(=O)c4ccncc4)n(CCCOC(C)C)c3nc12,96.0,97.0,-13.6,.,-3.0,.,.,.
CCN(CC)c1cc(C)c(C#N)c2nc3ccccc3n12,93.0,88.0,.,6.3,2.0,.,.,.
O=C(NCCN1C(=O)S/C(=C\c2ccc(OC(F)F)cc2)C1=O)[C@@H]1CCCN1C(=O)c1cccs1,104.0,131.0*,0.4,11.5,0.0,108.0,11.0,104.0
CCn1ncc([N+](=O)[O-])c1C(=O)Nc1ccc(C)c(C)c1,98.0,100.0,.,-7.7,-7.0,.,.,.
Clc1cccc(N/N=C(\Cc2nc3ccccc3[nH]2)c2ccccc2)c1,138.0*,138.0*,-38.8,1.9,5.0,120.0,6.0,105.0
SMILES,MEKK2wt PB1 HTS,MEKK3 PB1 HTS,Arbovirus inh,Pf gamet viab,MEKK2mut PB1 HTS,MEKK2wt confirm,MEKK2mut confirm,MEKK3-MEK5 inh
Cc1onc(-c2ccccc2)c1C(=O)NC(=S)NNC(=O)c1ccncc1,107.0,131.0*,-30.4,-14.7,1.0,105.0,-2.0,100.0
COc1ccc(C2=NOC(Cn3nc(C(=O)NCC4CC4)cc3-c3ccccc3)C2)cc1 (centres undefined),.,.,.,18.3,.,.,.,.
CCOc1ccccc1C1C(C(=O)Nc2ccccc2OC)=C(C)Nc2nnnn21 (centres undefined),111.0,113.0,-3.0,-3.2,26.0*,101.0,4.0,100.0
O=c1[nH]c(SCc2ccc(Cl)cc2)nc2ccccc12,101.0,103.0,7.7,3.5,2.0,.,.,.
N#Cc1cn(Cc2ccncc2)c(=O)[nH]c1=O,81.0,85.0,-0.8,-32.3,-17.0,.,.,.
CCN(CC)CCCNC(=O)c1sc2nc(-c3ccc(F)cc3)cn2c1C,138.0*,120.0,-38.6,-13.8,26.0,109.0,6.0,103.0
C[C@]12CCC3C(CC[C@H]4CCCC[C@]34C)C1CC[C@@]2(O)CNCCO (some centres undefined),139.0*,105.0,.,.,27.0*,130.0,20.0,107.0
CC(=O)c1cccc(N(CC(=O)NC2CCCCC2)C(=O)CNC(=O)c2cccs2)c1,92.0,96.0,.,.,-11.0,.,.,.
Cn1cnc(NCc2ccccc2)c1[N+](=O)[O-],98.0,102.0,.,-2.1,4.0,.,.,.
Fc1ccc(-c2nnc3ccc(N4CCCC4)nn23)cc1,111.0,111.0,4.6,.,11.0,.,.,.
